Records with an inconclusive call do not appear. The source holds several records for some structures; these can differ, active in one and inactive in another. Values without a mark were called inactive. Active and inactive are the calls of the source. Unless noted, calls follow the shape of the dose curve; as a rule, active = well fitted curve in the direction sought with a large enough effect; inconclusive = small, poorly fitted or top-dose-only effect, or another doubt; inactive = no such curve, though single readings can be large; an effect the other way counts as inactive or inconclusive.
Legend:
[1] = molecular target: Cellular tumor antigen p53 (Homo sapiens) (UniProt P04637); test: Primary qHTS for small molecule compounds that upregulate eGFP-tagged delta133p53alpha (in N-terminal) cells. (AID 2060322); settings: NCI-H358 eGFP-delta133p53alpha fluorescence, 24 h; activation: stronger effect = higher value; also: nearly all actives have a fitted effect of over 75% in size; also: potency is read from the fitted curve at half-maximal effect;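 as to activation: series mostly up to about 56 µM; 0% = DMSO vehicle and 100% = reference activator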
Chain of Cellular tumor antigen p53 (Homo sapiens) (P04637 whole entry, looked up): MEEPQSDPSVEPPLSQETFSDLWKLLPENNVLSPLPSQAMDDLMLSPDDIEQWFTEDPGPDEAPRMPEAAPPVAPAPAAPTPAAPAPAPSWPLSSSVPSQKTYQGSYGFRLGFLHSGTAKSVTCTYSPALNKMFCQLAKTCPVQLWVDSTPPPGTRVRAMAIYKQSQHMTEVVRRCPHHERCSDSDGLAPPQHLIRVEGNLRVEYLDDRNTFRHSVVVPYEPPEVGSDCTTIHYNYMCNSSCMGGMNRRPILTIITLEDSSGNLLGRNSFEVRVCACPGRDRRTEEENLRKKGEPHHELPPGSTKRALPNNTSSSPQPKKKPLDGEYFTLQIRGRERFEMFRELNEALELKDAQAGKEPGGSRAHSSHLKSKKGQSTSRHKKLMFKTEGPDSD
Outline: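 NCI-H358 cells pre-induced 24 h with 10 ng/ml doxycycline to express N-terminal eGFP-delta133p53alpha, then dosed 24 h at 37C without doxycycline; fixed, Hoechst-stained, GFP intensity by laser scanning cytometry, normalized to DMSO (0%) and 57.5 uM 5-azacytidine (100%).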

[2] = molecular target: Cellular tumor antigen p53 (Homo sapiens) (UniProt P04637); test: Primary qHTS for small molecule compounds that upregulate eGFP-tagged delta133p53alpha (in C-terminal) cells. (AID 2060324); also: potency is read from the fitted curve at half-maximal effect
Outline: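 NCI-H358 cells pre-induced 24 h with 100 ng/ml doxycycline to express delta133p53alpha-eGFP, then dosed in doxycycline-free medium for 24 h at 37C. Fixed, Hoechst-stained; GFP intensity by laser scanning cytometry, normalized to DMSO wells.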

[3] = molecular target: Aldehyde dehydrogenase, mitochondrial (Homo sapiens) (UniProt P05091); test: qHTS for Inhibitors of the Aldehyde Dehydrogenase Family (ALDH2) Validation screens (AID 2061302; active = well fitted inhibition curve with a large enough effect; title and protocol of this record describe different tests;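 also: plate controls were DMSO vehicle for no effect and maximal DPI positive control response for full effect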)
[4] = molecular target: Retinaldehyde dehydrogenase 3 (Homo sapiens) (UniProt P47895); test: qHTS for Inhibitors of the Aldehyde Dehydrogenase Family (ALDH1A3) Validation screen (AID 2061312); also: % is scaled to controls: 0 for no effect and ±100 for the full control effect; nearly all actives have a fitted effect of over 45% in size
[5] = BET inhibitor-based combinations targeting novel dependencies in MECOM-rearranged (r) AML: SET-2 cell line (AID 2202231); settings: SET-2 AML cells viability, CellTiter-Glo luminescence, 48 h; viability: stronger effect = lower value, concentration not given here; also: potency is read from the fitted curve at half-maximal effect; nearly all actives have a fitted effect of over 35% in size
Outline: (§1)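 AML cell lines seeded at 500 cells/well, treated with 11-point dose curves for 48 h. Viability by CellTiter-Glo luminescence, normalised to DMSO and empty wells; activity expressed as AUC and per-cell-line Z-transformed AUC.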

[6] = BET inhibitor-based combinations targeting novel dependencies in MECOM-rearranged (r) AML: MV-4-11 cell line (AID 2202233); also: potency is read from the fitted curve at half-maximal effect; nearly all actives have a fitted effect of over 45% in size
Outline: (§2)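 Cells at 500/well were exposed for 48 hr to MIPE v5.0 drugs as 11-point dose curves. Viability was read by CellTiter-Glo luminescence and normalized to DMSO and empty-well controls. Activity was expressed as AUC and per-cell-line Z-AUC.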

[7] = BET inhibitor-based combinations targeting novel dependencies in MECOM-rearranged (r) AML: HNT-34 cell line (AID 2202234); also: potency is read from the fitted curve at half-maximal effect; nearly all actives have a fitted effect of over 35% in size
Outline: as §2

[8] = BET inhibitor-based combinations targeting novel dependencies in MECOM-rearranged (r) AML: UCSD-AML1 cell line (AID 2202235); also: potency is read from the fitted curve at half-maximal effect; nearly all actives have a fitted effect of over 40% in size
Outline: as §2

[9] = BET inhibitor-based combinations targeting novel dependencies in MECOM-rearranged (r) AML: AML-191 cell line (AID 2202236; also: potency is read from the fitted curve at half-maximal effect; nearly all actives have a fitted effect of over 35% in size)
Outline: as §1

[10] = BET inhibitor-based combinations targeting novel dependencies in MECOM-rearranged (r) AML: AML-194 cell line (AID 2202237; also: potency is read from the fitted curve at half-maximal effect; nearly all actives have a fitted effect of over 40% in size)
Outline: as §1

[11] = BET inhibitor-based combinations targeting novel dependencies in MECOM-rearranged (r) AML: OCI-AML3 cell line (AID 2202232); settings: Potency: OCI-AML3 viability; also: potency is read from the fitted curve at half-maximal effect; nearly all actives have a fitted effect of over 35% in size
Outline: as §1

## CCCc1c(OCCCCc2nn[nH]n2)ccc(C(C)=O)c1O
[1]
  activation: -2.82%

## CC(C)OC(=O)[C@H](C)N[P@](=O)(OC[C@H]1O[C@@H](n2ccc(=O)[nH]c2=O)[C@](C)(F)[C@H]1O)Oc1ccccc1
[1]
  activation: 15%

## Cn1c([N+](=O)[O-])cnc1COC(N)=O
[1]
  activation: -9.6%

## O=C(C=Cc1c(C(=O)O)[nH]c2cc(Cl)cc(Cl)c12)Nc1ccccc1
[1]
  activation: 33.2%

## Cn1cncc1[C@@](N)(c1ccc(Cl)cc1)c1ccc2c(c1)c(-c1cccc(Cl)c1)cc(=O)n2C
[1]
  activation: 15.2%

## CCNC(=O)/C=C/c1cccc(Br)c1
[1]
  activation: -10.9%

## CC(C)(Oc1ccc(Cl)cc1)C(=O)O
[1]
  activation: -18.4%

## C[C@@]12C[C@@]3(O)O[C@@H](O1)[C@]1(COC(=O)c4ccccc4)[C@@H]3C[C@@]12O[C@@H]1O[C@H](CO)[C@@H](O)[C@H](O)[C@@H]1O
[1]
  activation: 35.7%

## C[C@@H]1CCC[C@H](C)N1
[1]
  activation: 8.37%

## CC(=O)c1ccc2c(c1)N(CCCN1CCC(CCO)CC1)c1ccccc1S2
[1]
  activation: 0%

## COc1ccccc1OCC(O)CO (stereo not drawn)
[1]
  activation: -10.9%

## Oc1cccc2[nH]ccc12
[1]
  activation: -5.08%

## CCCCCCCCCCOc1cc2c(=O)c(C(=O)OCC)c[nH]c2cc1OCC
[1]
  activation: -12.6%

## COc1ccc2c3c1OC1C[C@@H](O)C=C[C@@]31CCN(C)C2 (stereo partly drawn)
[1]
  activation: 8.8%

## CCCCc1nc(Cl)c(CO)n1Cc1ccc(-c2ccccc2-c2nn[nH]n2)cc1
[1]
  activation: -19.2%

## OC[C@]1(O)OC[C@@H](O)[C@H](O)[C@@H]1O
[1]
  activation: -16.7%

## CCN[C@H]1CN(CCCOC)S(=O)(=O)c2sc(S(N)(=O)=O)cc21
[1]
  activation: 13%

## O=C(CCN1CCN(CCO)CC1)N1c2ccccc2Sc2ccc(C(F)(F)F)cc21
[1]
  activation: -5.08%

## CCCCCOC(=O)Nc1nc(=O)n([C@@H]2O[C@H](C)[C@@H](O)C2O)cc1F (stereo partly drawn)
[1]
  activation: -14.6%

## CCCCC1(COC(=O)CCC(=O)O)C(=O)N(c2ccccc2)N(c2ccccc2)C1=O
[1]
  activation: -7.34%

## CC(=O)OC[C@H]1O[C@@H](n2cnc(N)nc2=O)[C@H](OC(C)=O)[C@@H]1OC(C)=O
[1]
  activation: -22.3%

## CC=CC1=C(C(=O)O)N2C(=O)[C@H](NC(=O)[C@H](N)c3ccc(O)cc3)[C@@H]2SC1
[1]
  activation: 11.1%

## CC[N+](CC)(CCNC(=O)C(=O)NCC[N+](CC)(CC)Cc1ccccc1Cl)Cc1ccccc1Cl
[1]
  activation: -9.6%

## CS[C@H]1SC[C@@H]2C(=O)N(C)[C@H](C(C)C)C(=O)OC[C@H](NC(=O)c3cnc4ccccc4n3)C(=O)N[C@H](C)C(=O)N(C)[C@@H]1C(=O)N(C)[C@H](C(C)C)C(=O)OC[C@H](NC(=O)c1cnc3ccccc3n1)C(=O)N[C@H](C)C(=O)N2C
[1]
  Potency: 0.0343 µM (active)

## CCCOc1ccc2c(c1)CC[C@@H]1[C@@H]2CC[C@]2(C)C(OC)CC[C@@H]12 (stereo partly drawn)
[1]
  activation: 0.565%

## C[C@H](CCC(=O)O)[C@H]1CC[C@H]2[C@@H]3[C@H](O)C[C@@H]4C[C@H](O)CC[C@]4(C)[C@@H]3CC[C@]12C
[1]
  activation: -19.5%

## COc1ccc(CN(CCN(C)C)c2ncccn2)cc1
[1]
  activation: 5.08%

## C=CCCCCCCCCC(=O)O
[1]
  activation: -20.9%

## CCCCCCOc1ccccc1C(N)=O
[1]
  activation: 8.47%

## NS(=O)(=O)c1ccc(NC(=O)CCC(=O)O)cc1
[1]
  activation: 14.1%

## C[C@H]1O[C@@H](O[C@H]2CC[C@@]3(C)[C@H](CC[C@@H]4[C@@H]3C[C@@H](O)[C@]3(C)[C@@H](C5=CC(=O)OC5)CC[C@]43O)C2)C[C@H](O)[C@@H]1O[C@H]1C[C@H](O)[C@H](O[C@H]2C[C@H](O)[C@H](O[C@@H]3O[C@H](CO)[C@@H](O)[C@H](O)[C@H]3O)[C@@H](C)O2)[C@@H](C)O1
[1]
  Potency: 1.55 µM (active)

## C[C@@H]1[C@H](O)[C@@H](C)C=CC=CC=CC=CC=CC=CC=C[C@H](O[C@@H]2O[C@H](C)[C@H](O)[C@H](N)[C@@H]2O)C[C@@H]2O[C@](O)(C[C@@H](O)C[C@@H](O)[C@H](O)CC[C@@H](O)C[C@@H](O)CC(=O)O[C@H]1C)C[C@H](O)[C@@H]2C(=O)O
[1]
  activation: -1.15%

## CN(C)CCOc1ccc(C(=C(CCCl)c2ccccc2)c2ccccc2)cc1
[1]
  activation: 17.8%

## OC[C@H]1O[C@@H](O[C@H]2[C@@H](O)[C@@](O)(CO)O[C@@H]2CO)[C@H](O)[C@@H](O)[C@@H]1O
[1]
  activation: 0.771%

## OCC(O)C(O)C(O)CO (stereo not drawn)
[1]
  activation: 28.5%

## CC(=O)Oc1ccc(C(=C2CCCCC2)c2ccc(OC(C)=O)cc2)cc1
[1]
  activation: 9.6%

## CCS(=O)(=O)CCn1c([N+](=O)[O-])cnc1C
[1]
  Potency: 17.4 µM (active)

## O=C(O)CCCc1ccccc1
[1]
  activation: 20.9%

## CCOc1cc(OCC)c(C(=O)CCC(=O)O)cc1OCC
[1]
  activation: -15.3%

## CCN(CC)c1ccc(C(=C2C=CC(=[N+](CC)CC)C=C2)c2cc(S(=O)(=O)O)ccc2S(=O)(=O)[O-])cc1
[1]
  activation: -8.47%

## C[C@H]1O[C@@H](n2cc(F)c(=O)[nH]c2=O)[C@H](O)[C@H]1O
[1]
  activation: 0.294%

## CCOC(=O)c1cccnc1
[1]
  activation: -9.6%

## O=C(CS(=O)Cc1ccco1)NC/C=C\COc1cc(CN2CCCCC2)ccn1 (stereo not drawn)
[1]
  activation: -5.08%

## CN1Cc2cc(C(=O)N3CCC(C4CCNCC4)CC3)ccc2N[C@@H](CC(=O)O)C1=O
[1]
  activation: 20.1%

## COC(=O)c1cc(Cl)ccc1OC
[1]
  activation: 2.51%

## C=CC1=C(C(=O)O)N2C(=O)[C@@H](NC(=O)C(=NO)c3csc(N)n3)[C@H]2SC1
[1]
  activation: -4.61%

## O=C(Nc1ccc(C(=O)O)c(O)c1)c1ccccc1
[1]
  activation: -30.1%

## CN1CCN(c2c(F)cc3c(=O)c(C(=O)O)cn4c3c2OCN4C)CC1
[1]
  activation: -9.21%

## Cc1ccc2c(c1)c1c3n2CCNC3CCC1 (stereo not drawn)
[1]
  activation: -0.837%

## CC(C)COCC(CN(Cc1ccccc1)c1ccccc1)N1CCCC1 (stereo not drawn)
[1]
  Potency: 34.7 µM (active)
  activation: -16.2%
[2]
  Potency: inactive
[3]
  Potency: inactive
[4]
  Potency: inactive
[5]
  Potency: 23.5 µM (active)
[6]
  Potency: 26.3 µM (active)
[7]
  Potency: 16.6 µM (active)
[8]
  Potency: 20.9 µM (active)
[9]
  Potency: 20.9 µM (active)
[10]
  Potency: 23.5 µM (active)

## COc1cc(S(N)(=O)=O)cc(C(=O)O)c1OC
[1]
  activation: -2.82%

## CC[C@H]1CN2CCc3cc(OC)c(OC)cc3[C@@H]2C[C@@H]1C[C@H]1NCCc2cc(OC)c(OC)cc21
[1]
  Potency: 0.617 µM (active)
  activation: 20.5%
[2]
  Potency: 0.151 µM (active)
[3]
  Potency: inactive
[4]
  Potency: inactive
[5]
  Potency: 0.372 µM (active)
[11]
  Potency: 0.468 µM (active)
[6]
  Potency: 0.235 µM (active)
[7]
  Potency: 0.332 µM (active)
[8]
  Potency: 0.372 µM (active)
[9]
  Potency: 0.417 µM (active)
[10]
  Potency: 0.372 µM (active)
